Screens (PubChem BioAssay)
E coli growth-1: inhibitors of Escherichia coli growth | OD600, 23 h; stronger effect = lower value | OD600 absorbance (concentration not given with the values) | 330,000 compounds, 0.21% hits | AID 1053175;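 active means OD600 absorbance below the run mean of sample wells minus 3.6 SD, in any replicate, cut at about 0.56 in these data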
AddAB inh: less growth of phage-infected E. coli with AddAB; E. coli expressing H. pylori AddAB, absorbance growth; inhibition, % at 11.9 µM; 330,000 compounds, 0.29% hits; in the data active means inhibition above about 12%
phage Ecoli inh: E. coli growth loss with phage present; AID 651602; inhibition, % at 11.9 µM; growth absorbance; 360,000 compounds, 0.26% hits; in the data active means inhibition above about 11%
Tat transport: blocks Tat-dependent protein export in E. coli | E. coli MC4100 TorA-mCherry Tat export, fluorescence | inhibition, % at 10 µM | 340,000 compounds, 0.036% hits | AID 488895;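 active means mean replicate inhibition at least 50% and at least half of replicates individually reaching 50%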;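 further: exported cargo escapes ClpAP degradation while cytoplasmic cargo is degraded and loses fluorescence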
E coli growth-2: counter-screen for AddAB inhibitors: E. coli growth inhibition. E. coli V3065 growth, OD600 absorbance, 18 h. 330,000 compounds, 0.27% hits. inhibition, % at 11.9 µM;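 active means inhibition above the campaign's mean inhibition across all tested compounds plus 3 SD, cut at about 9.9% in these data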;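 further: uninfected addAB+ strain grown without phage in ampicillin broth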
RecBCD conf: confirmation: growth loss of phage-infected RecBCD+ E. coli (RecBCD inhibitor screen). inhibition, % at 11.9 µM. 890 compounds, 45% hits. E. coli V66 + T4 2- phage, growth OD. shares compounds with phage Ecoli inh;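 active means mean inhibition over triplicates exceeding the hit threshold derived in the original primary screen, cut at about 11% in these data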
Ecoli viability: counter-screen for RecBCD inhibitors: inhibitors of bacterial viability. shares compounds with phage Ecoli inh. E. coli viability, absorbance (OD) growth. inhibition, % at 11.9 µM. 890 compounds, 29% hits; in the data active means inhibition above about 20%;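 further: E. coli strain V66 grown with compound alone and no phage infection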
AddAB counter: growth loss of phage-infected AddAB E. coli, RecBCD counter-screen; shares compounds with phage Ecoli inh; E. coli expressing H. pylori AddAB + T4 phage, OD growth; gene 2 mutant T4, recBCD-deleted host; inhibition, % at 11.9 µM; 890 compounds, 45% hits;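 active means mean inhibition above the solvent-only control wells' mean plus 3 SD, cut at about 22% in these data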;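 further: higher means less bacterial growth from phage killing when AddAB is blocked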
Large screens that a line does not name were inactive (follow-up assays come after a bar, where shown). This is a sample that favours compounds with a hit; in the whole collection about 0.5% have one here.

O=C(/C=C/c1ccccc1)c1cc(Br)ccc(=O)c1O	phage Ecoli inh 26.6, E coli growth-2 10.1 | RecBCD conf 16.2 | Ecoli viability 21.9 | AddAB counter inactive
CCCCC1COCCS(=O)(=O)N1Cc1ccc(C)cc1 (centres undefined)	none (no result: AddAB inh, phage Ecoli inh, Tat transport, E coli growth-2)
Cc1c(Cl)c([N+](=O)[O-])nn1Cc1ccc(C(=O)Nc2ccc(Cl)cn2)o1	none
O=C1C=CC(n2cc(F)c(=O)[nH]c2=O)O1 (centres undefined)	phage Ecoli inh 24 (no result: E coli growth-1, AddAB inh, Tat transport, E coli growth-2) | RecBCD conf 32 | Ecoli viability 22 | AddAB counter 46
Oc1ccc(C=NNC(=S)Nc2ccccc2)nc1	phage Ecoli inh 22 (no result: E coli growth-1, AddAB inh, Tat transport, E coli growth-2) | RecBCD conf 22 | Ecoli viability 27 | AddAB counter 32
O=C1C=C(c2ccc(F)cc2OCc2ccccc2)CC(c2ccc3c(c2)OCO3)C1 (centres undefined)	none (no result: AddAB inh, phage Ecoli inh, Tat transport, E coli growth-2)
O=C(CSc1ccc(-c2ccccn2)nn1)Nc1cccc(F)c1	phage Ecoli inh 12, E coli growth-2 11 | RecBCD conf inactive | Ecoli viability inactive | AddAB counter inactive
NS(=O)(=O)c1ccc(CCNC(=O)CC(NC(=O)c2ccccc2Cl)c2ccccc2)cc1 (centres undefined)	phage Ecoli inh 15.2 | RecBCD conf inactive | Ecoli viability inactive | AddAB counter inactive
CN(CCC#N)C(=O)COC(=O)c1c2c(nc3ccccc13)C(=Cc1ccco1)CC2	none (no result: AddAB inh, phage Ecoli inh, Tat transport, E coli growth-2)
CCOc1ccc(C(=O)Nc2ccc(N3CCN(C)CC3)cc2)cc1	none
Cc1ccc2ccc(C(Nc3ccccc3)c3ccc(Cl)cc3)c(O)c2n1 (centres undefined)	phage Ecoli inh 12 (no result: E coli growth-1, AddAB inh, Tat transport, E coli growth-2) | RecBCD conf inactive | Ecoli viability inactive | AddAB counter inactive
CN(C)CCOc1ccc2c(c1)C(=O)C(=Cc1ncc([N+](=O)[O-])n1C)C2	phage Ecoli inh 95 (no result: E coli growth-1, AddAB inh, Tat transport, E coli growth-2) | RecBCD conf 87 | Ecoli viability 96 | AddAB counter 100
O=C1C(F)=CC(COC(c2ccccc2)(c2ccccc2)c2ccccc2)OC1n1cc(F)c(=O)[nH]c1=O (centres undefined)	phage Ecoli inh 12 (no result: E coli growth-1, AddAB inh, E coli growth-2) | RecBCD conf inactive | Ecoli viability inactive | AddAB counter 26
COc1ccc(C2C=CCN(C(=O)C3CCCC3)CC(=O)N2Cc2ccc(F)cc2)cc1 (centres undefined)	none (no result: AddAB inh, phage Ecoli inh, Tat transport, E coli growth-2)
NC(=S)NN=Cc1nccc2ccccc12	E coli growth-1 0.459, phage Ecoli inh 20.7 (no result: AddAB inh, E coli growth-2) | RecBCD conf 28.9 | Ecoli viability 38.9 | AddAB counter 31.8
Cn1nnnc1SCc1ccc(F)cc1	phage Ecoli inh 19.9 | RecBCD conf inactive | Ecoli viability inactive | AddAB counter inactive
CC(C)(C)c1nnc(NN=Cc2ccccc2O)n(N)c1=O	none (no result: AddAB inh, phage Ecoli inh, Tat transport, E coli growth-2)
S=C(NCc1ccccn1)NN=Cc1ccccn1	phage Ecoli inh 17.6 (no result: E coli growth-1, AddAB inh, E coli growth-2) | RecBCD conf 13.6 | Ecoli viability inactive | AddAB counter inactive
O=C(NNC(=O)c1cc(Cl)ccc1O)c1ccc(NS(=O)(=O)c2cccs2)cc1	phage Ecoli inh 11 | RecBCD conf inactive | Ecoli viability inactive | AddAB counter inactive
O=C(O)C(Cc1ccccc1)NC(=O)N1CCOCC1 (centres undefined)	none (no result: AddAB inh, phage Ecoli inh, Tat transport, E coli growth-2)
CCN(CC)c1ccc(/C=N/Nc2nc3ccccc3[nH]2)c(O)c1	phage Ecoli inh 15 (no result: E coli growth-1) | RecBCD conf inactive | Ecoli viability inactive | AddAB counter inactive
Cc1nc(N)nc(N)c1/C=C/C(C)(C)c1ccc(Cl)cc1	E coli growth-1 0.069, phage Ecoli inh 99.9 (no result: AddAB inh, E coli growth-2) | RecBCD conf 81.7 | Ecoli viability 89.3 | AddAB counter 99.6
CC=CC(=O)Nc1cccc(C2=NOC3(C2)CC(C(N)=O)N(C(=O)C2(C)CC2)C3)c1 (centres undefined)	none (no result: AddAB inh, phage Ecoli inh, Tat transport, E coli growth-2)
O=C1c2ccccc2C(=O)c2c1ccc(O)c2O	phage Ecoli inh 15.0 (no result: E coli growth-1, AddAB inh, E coli growth-2) | RecBCD conf inactive | Ecoli viability inactive | AddAB counter inactive
CCCCn1c(CNC(=O)CC)nc2ccccc21	none
CCN1CC2C3C(=O)N(C)C(=O)C3[C@](CC)(C1=O)N2C(=O)c1ccc(C(C)(C)C)cc1 (some centres undefined)	none (no result: AddAB inh, phage Ecoli inh, Tat transport, E coli growth-2)
NCC1OC(OC2C(N)CC(N)C(OC3OC(CO)C(O)C(N)C3O)C2O)C(N)CC1O (centres undefined)	none (no result: AddAB inh, phage Ecoli inh, Tat transport, E coli growth-2)
O=C(NNC(=O)c1cc(F)c(F)cc1Cl)c1ccc(NS(=O)(=O)c2cccs2)cc1	none
CC1NC(=O)c2cc([N+](=O)[O-])cc(F)c2NCCCC(C(N)=O)NC(=O)C(CC(N)=O)NC1=O (centres undefined)	none (no result: AddAB inh, phage Ecoli inh, Tat transport, E coli growth-2)
O=c1[nH]c(=O)n(C2OC(CO)C(O)C2O)cc1F (centres undefined)	none (no result: E coli growth-1, AddAB inh, phage Ecoli inh, E coli growth-2)
O=C(CSc1ccc(-c2ccccn2)nn1)c1ccc([N+](=O)[O-])cc1	phage Ecoli inh 12 | RecBCD conf inactive | Ecoli viability inactive | AddAB counter inactive
CC(=NNc1nc2ccccc2o1)c1ncccn1	phage Ecoli inh 30.3 (no result: E coli growth-1, AddAB inh, E coli growth-2) | RecBCD conf 28.9 | Ecoli viability 36.2 | AddAB counter inactive
O=C(CC1C(=O)N(CCc2ccccc2)CC1Cc1ccccc1)Nc1ccccc1 (centres undefined)	none (no result: AddAB inh, phage Ecoli inh, Tat transport, E coli growth-2)
O=Nc1c(-c2cccc([N+](=O)[O-])c2)nc2ncccn12	phage Ecoli inh 16.0 (no result: E coli growth-1, Tat transport) | RecBCD conf 71.8 | Ecoli viability 77.0 | AddAB counter 99.8
CC1CN(c2nc3nonc3nc2N2CCSCC2)CC(C)O1 (centres undefined)	none (no result: AddAB inh, phage Ecoli inh, Tat transport, E coli growth-2)
CCOc1ccc(NC(=O)Nc2cc(OCC(F)(F)F)cc(OCC(F)(F)F)c2)cc1	none
COc1cc2c(cc1OC)-c1nnc(C)n1C(C)(C)C2	none
CN(C)C(=O)/C(=C/c1ccc(-c2cccc([N+](=O)[O-])c2)o1)NC(=O)c1ccccc1	phage Ecoli inh 19 | RecBCD conf inactive | Ecoli viability inactive | AddAB counter inactive
COc1cc(N(C)C)ccc1C=c1c2ccccc2n2c1cc(-c1ccccc1)[n+]2C	phage Ecoli inh 28 (no result: E coli growth-1, AddAB inh, E coli growth-2) | RecBCD conf 32 | Ecoli viability 36 | AddAB counter 97
O=[N+]([O-])c1ccc(N2CCN(Cc3ccccc3)CC2)s1	none
CC1CN(C(C)CO)C(=O)c2cc(NS(C)(=O)=O)ccc2OC1CN(C)CC1CCCCC1 (centres undefined)	none (no result: AddAB inh, phage Ecoli inh, Tat transport, E coli growth-2)
COc1ccc(C2C=CCN(Cc3ccc(N(C)C)cc3)C(C)C(=O)N2Cc2ccc(F)cc2)cc1 (centres undefined)	none (no result: AddAB inh, phage Ecoli inh, Tat transport, E coli growth-2)
Fc1ccc(CNC(=S)Nc2ccc(Cl)cc2)cc1	phage Ecoli inh 12 | RecBCD conf inactive | Ecoli viability inactive | AddAB counter inactive
O=C(NCc1ccccc1)C(=O)NCC1OCCN1S(=O)(=O)c1cccs1 (centres undefined)	none
COC(=O)c1ccc(CSc2nnnn2C)o1	none
